Compound activity as filed in PubChem.
Shown are actives, neighbours in structure and some others; about 4.3% of the full set was active somewhere.
MCF10A rereplic: DNA re-replication induction in MCF 10a cells. MCF 10A DNA re-replication, Hoechst nuclear intensity, 48 h. 2.9% of 350,000 active. AID 624296. Potency, µM (top dose mostly 46.1 µM), most hits filed as activators; note: nearly all actives have a fitted effect of over 50% in size
uPA surface inh: cell surface uPA generation inhibition. cell surface uPA generation assay, qHTS. Potency, µM (highest dose often 38.3 µM), usual class: inhibitors. 0.31% of 330,000 active; active = well fitted inhibition curve with a large enough effect; inconclusive = small, poorly fitted or top-dose-only effect; inactive = no such curve, though single readings can be large or run the other way; tested in mouse RAW 264.7 cells; note: nearly all actives have a fitted effect of over 55% in size
SW480 rereplic: DNA re-replication induction in SW480 cells | SW480 DNA re-replication, Hoechst DNA content imaging, 48 h | 1.8% of 340,000 active | Potency, µM (series often up to 46.1 µM), hits mostly activators | AID 624297; note: nearly all actives have a fitted effect of over 55% in size
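Per well, 250 cells were exposed to pinned compound for 48 hr. Nuclear DNA was visualised with Hoechst (40 min, 37 C) and total object intensity recorded by fluorescence scanning.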
Giardia killer: Giardia lamblia killing | activity change, % at 7.66 µM, hits read low | 0.15% of 340,000 active | Giardia lamblia trophozoite viability; in the data active = activity change below about -80%; inconclusive = between about -30% and that limit;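 note: parasites exposed to compound for two days anaerobically before the ATP read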
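Viability, read as ATP luminescence: trophozoites at 100 cells/well, compound added, 48 hrs anaerobic at 37 deg C, then 15-30 min room-temperature development before reading.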
A number is an active result; [ ] = dose if it differs, or a comment. Unless noted, calls come from the whole dose curve; as a rule, active = well fitted activation curve with a large enough effect; inconclusive = small, poorly fitted or top-dose-only effect; inactive = no such curve, though single readings can be large or run the other way.

How did COc1ccc(CCNC(=O)CCc2cc(OC)c(OC)c(OC)c2)cc1 do in these assays?
MCF10A rereplic: inactive; uPA surface inh: inactive; SW480 rereplic: inactive; Giardia killer: inactive

What do the screens show for `CNC(=O)c1ccc(-c2sc3nc(N4CCOCC4)c4c(c3c2N)CCCC4)o1`?
MCF10A rereplic: inconclusive; uPA surface inh: inactive; SW480 rereplic: 7.3µM; Giardia killer: inactive

What do the screens show for `Cc1ccc(C(C)C)c(OCCCN(C)Cc2ccccc2)c1`?
MCF10A rereplic: 23µM; uPA surface inh: inactive; SW480 rereplic: inconclusive; Giardia killer: inactive

How did O=C(c1c[nH]c2ccccc12)C(Cl)c1ccccc1 (configuration not stated) do in these assays?
MCF10A rereplic: 23µM; uPA surface inh: 6.3µM; SW480 rereplic: inconclusive; Giardia killer: inactive

What do the screens show for `O=C(CN1CCN(c2cccc(Cl)c2)CC1)NC1CCCc2ccccc21` (configuration not stated)?
MCF10A rereplic: 21µM; uPA surface inh: inactive; SW480 rereplic: inactive; Giardia killer: inactive

What do the screens show for `O=C1CC(c2ccc(F)cc2)CC2=C1C=Nc1ccccc1N2` (configuration not stated)?
MCF10A rereplic: inconclusive; uPA surface inh: inactive; SW480 rereplic: inactive; Giardia killer: inactive

How did COC(=O)c1ccc(-n2c(C)cc(C(=O)CCl)c2C)cc1 do in these assays?
MCF10A rereplic: 12µM; uPA surface inh: 6.3µM; SW480 rereplic: inconclusive; Giardia killer: inactive

Results for C/C(=N\NC(=O)c1ccc(Cl)cc1)c1ccccn1 ?
MCF10A rereplic: 3.66µM; uPA surface inh: inactive; SW480 rereplic: inconclusive; Giardia killer: inactive

How did Cc1ccc(NC(=O)Cn2c(O)c(N=NC(N)=O)c3ccccc32)cc1 do in these assays?
MCF10A rereplic: inconclusive; uPA surface inh: inactive; SW480 rereplic: inconclusive; Giardia killer: inactive

Results for CCNC(=O)N1c2ccc(OCC)cc2C(C)=CC1(C)C ?
MCF10A rereplic: 14µM; uPA surface inh: inactive; SW480 rereplic: inactive; Giardia killer: inactive

How did O=C(CSc1nc2ccc(N3CCOCC3)cc2c(=O)n1CCc1ccccc1)NCC1CCCO1 (configuration not stated) do in these assays?
MCF10A rereplic: 23µM; uPA surface inh: inactive; SW480 rereplic: inactive; Giardia killer: inactive

Results for COc1cc(OC)cc(C(=O)N/N=C\c2ccoc2)c1 ?
MCF10A rereplic: 23µM; uPA surface inh: inactive; SW480 rereplic: 5.8µM; Giardia killer: inactive

Results for CCN(CC)CCNC(=O)c1c(C)[nH]c(/C=C2\C(=O)Nc3ccc(F)cc32)c1C ?
MCF10A rereplic: inactive; SW480 rereplic: inactive

How did CCN1CCN(Cc2ccc(NC(=O)c3ccc(C)c(NC(=O)c4nccnc4N)c3)cc2C(F)(F)F)CC1 do in these assays?
MCF10A rereplic: inactive; uPA surface inh: inactive; SW480 rereplic: inactive; Giardia killer: inactive

What do the screens show for `O=[N+]([O-])c1cc(F)cc(F)c1Nc1ccc(F)cc1`?
MCF10A rereplic: inactive; uPA surface inh: inactive; SW480 rereplic: inactive; Giardia killer: inactive

Results for COc1ccc(Cc2nnc(Nc3ccc4c(c3)OCCO4)[nH]c2=O)cc1 ?
MCF10A rereplic: inactive; uPA surface inh: inactive; SW480 rereplic: inactive; Giardia killer: inactive

What do the screens show for `O=C(CSc1ccsc1[N+](=O)[O-])NC1CCCC1`?
MCF10A rereplic: inactive; uPA surface inh: inactive; SW480 rereplic: inactive; Giardia killer: -90

Results for COc1ccc(OCC(=O)OCC(=O)NCC2CCCCC2)cc1 ?
MCF10A rereplic: inactive; uPA surface inh: inactive; SW480 rereplic: inactive; Giardia killer: inactive

How did COc1ccc(Cl)cc1NC(=O)COC(=O)C1CC(=O)N(Cc2ccccc2)C1 (configuration not stated) do in these assays?
MCF10A rereplic: inactive; uPA surface inh: inactive; SW480 rereplic: inactive; Giardia killer: inactive

Results for ClC(Cl)(Cl)c1nc2ccccc2n2nncc12 ?
MCF10A rereplic: inconclusive; uPA surface inh: inactive; SW480 rereplic: 13µM; Giardia killer: inactive

Results for O=[N+]([O-])c1ccc(CSc2ccc(S(=O)(=O)N3CCOCC3)cn2)cc1 ?
MCF10A rereplic: inactive; uPA surface inh: inactive; SW480 rereplic: inactive; Giardia killer: inactive

Results for O=C(CCCCCN1C(=O)c2ccccc2C1=O)Nc1ccccc1 ?
MCF10A rereplic: inactive; uPA surface inh: inactive; SW480 rereplic: inactive; Giardia killer: inactive

How did COC(=O)C1=C(C)NC(=S)NC1c1ccc(-c2cccc(Cl)c2)o1 (configuration not stated) do in these assays?
MCF10A rereplic: inconclusive; uPA surface inh: inactive; SW480 rereplic: 18.4µM; Giardia killer: inactive

What do the screens show for `Cc1cccc(NC(=O)C2CCCN(S(=O)(=O)c3cccc4nsnc34)C2)c1` (configuration not stated)?
MCF10A rereplic: 15µM; uPA surface inh: inactive; SW480 rereplic: inconclusive; Giardia killer: inactive

What do the screens show for `CCN(CC)S(=O)(=O)c1cccc(-c2nnc(SCc3nc4ccccc4s3)o2)c1`?
MCF10A rereplic: inconclusive; uPA surface inh: inactive; SW480 rereplic: inactive; Giardia killer: inactive

What do the screens show for `COc1ccc(S(=O)(=O)N2CCOCC2)cc1Cl`?
MCF10A rereplic: inactive; uPA surface inh: inactive; SW480 rereplic: inactive; Giardia killer: inactive

What do the screens show for `COCCN(C(=O)CCC(=O)Nc1cc(C)on1)C(C(=O)NC1CCCC1)c1ccccc1C` (configuration not stated)?
MCF10A rereplic: inactive; uPA surface inh: inactive; SW480 rereplic: inactive; Giardia killer: inactive

How did O=C(Nc1cc(S(=O)(=O)N2CCOCC2)ccc1OCC(F)(F)F)C1=COCCO1 do in these assays?
MCF10A rereplic: inactive; uPA surface inh: inactive; SW480 rereplic: inactive; Giardia killer: inactive

How did COc1cccc(-c2cc(C(=O)Nc3cccnc3)no2)c1 do in these assays?
MCF10A rereplic: 9.2µM; uPA surface inh: inactive; SW480 rereplic: inactive; Giardia killer: inactive

How did O=C(NC1CC1)c1cccc(NC(=O)C2CCN(S(=O)(=O)c3cccc(C(F)(F)F)c3)CC2)c1 do in these assays?
MCF10A rereplic: inactive; uPA surface inh: inactive; SW480 rereplic: inactive; Giardia killer: inactive

How did Cc1cc2sc3ccc(C#CC4(O)CCCCC4)cc3c(=O)c2cc1C do in these assays?
MCF10A rereplic: inconclusive; uPA surface inh: 10µM; SW480 rereplic: inactive; Giardia killer: inconclusive

What do the screens show for `COc1ccc(-c2cc(C(F)F)nn2-c2ccc(S(N)(=O)=O)cc2)cc1F`?
MCF10A rereplic: inactive; SW480 rereplic: inactive

How did CCOC(=O)c1sc2nc3c(SCC(=O)O)cc(C(=O)c4cc(F)ccc4O)cn3c(=O)c2c1C do in these assays?
MCF10A rereplic: 3.3µM; uPA surface inh: inactive; SW480 rereplic: inactive; Giardia killer: inactive

How did O=C(COC(=O)c1cc([N+](=O)[O-])ccc1N1CCOCC1)c1ccc(Br)cc1 do in these assays?
MCF10A rereplic: inactive; uPA surface inh: inactive; SW480 rereplic: inactive; Giardia killer: inactive

What do the screens show for `COc1cc(C(=O)N/N=C(\c2ccccc2)c2ccccn2)cc(OC)c1OC`?
MCF10A rereplic: 18.4µM; uPA surface inh: inconclusive; SW480 rereplic: inconclusive; Giardia killer: inactive
